Data reported in PubChem BioAssay (Tox21).
Inconclusive results are not listed. A number with no mark means an inactive call. Activity calls are given as the source filed them. The call rests on the fitted dose curve.

target: 5-hydroxytryptamine receptor 2A (Homo sapiens) (UniProt P28223); assay: 5-hydroxytryptamine receptor 2A (HTR2A) small molecule antagonists, cell-based qHTS assay (AID 1963586); conditions: HTR2A-CHO cells, DOI-induced calcium flux, fluorescence; series mostly up to 61.5 µM; activity, negative = inhibition: at the top concentration; further: nearly all actives have a fitted effect of over 45% in size
Sequence (P28223 whole entry, looked up): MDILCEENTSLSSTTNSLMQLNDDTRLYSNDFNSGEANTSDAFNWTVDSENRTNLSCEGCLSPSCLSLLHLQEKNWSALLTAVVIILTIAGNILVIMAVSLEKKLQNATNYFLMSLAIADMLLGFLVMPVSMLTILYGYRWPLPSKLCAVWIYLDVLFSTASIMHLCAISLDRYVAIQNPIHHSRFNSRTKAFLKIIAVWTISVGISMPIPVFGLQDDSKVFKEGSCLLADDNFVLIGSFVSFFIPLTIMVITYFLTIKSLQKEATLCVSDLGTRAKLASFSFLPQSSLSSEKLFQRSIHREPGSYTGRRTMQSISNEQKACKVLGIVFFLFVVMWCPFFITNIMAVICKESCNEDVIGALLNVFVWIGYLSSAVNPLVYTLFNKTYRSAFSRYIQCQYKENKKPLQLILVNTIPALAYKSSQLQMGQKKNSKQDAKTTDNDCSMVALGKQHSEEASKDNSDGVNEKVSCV
Excerpt: National Center for Advancing Translational Sciences [NCATS]
Division of Preclinical Innovation [DPI]
U.S. Environmental Protection Agency [EPA]
National Institutes of Environmental Health Sciences [NIEHS]
National Toxicology Program [NTP]
U.S. Food and Drug Administration [FDA]
The HTR2A receptor is a subtype of the 5-HT2 receptor that belongs to the serotonin receptor family and is a G protein-coupled receptor (GPCR). The HTR2A-CHO cell line stably expressing human 5-hydroxytryptamine receptor 2A (HTR2A) can be used for screening antagonists of interactions between 5-HT2 and its ligands. The HTR2A-CHO calcium flux assay is a homogeneous fluorescence-based assay for detecting the intracellular calcium level using FDSS kinetic plate reader system.
Tox21 Assay Protocol Summary:
HTR2A-CHO cells were dispensed at 2000 cells/3uL/well in 1536-well black-clear bottom plates using a Multidrop Dispenser. After the assay plates were incubated at a 37 C/5% CO2 incubator for 18 h, 3 uL of Dye Loading Buffer was transferred to the assay plate by a Flying Reagent Dispenser. The assay plates were incubated at 37 C for 1h. For antagonist mode, 23 nL of compounds dissolved in DMSO, positive controls or DMSO only was transferred to the assay plate by a pin tool. After 5 min incubation at room temperature, 1.5 uL of 4-Iodo-2,5-dimethoxy-alpha-methylbenzeneethanamine hydrochloride (DOI) at 4nM was added to each well. The fluorescence intensity in the plates was measured using FDSS 7000EX kinetic plate reader for 3 min at 1 sec intervals.
On the % scale 0 is the no-effect control and ±100 the full control effect; potency means the concentration at half of the fitted maximal effect.

SMILES	activity, negative = inhibition	Potency
CCCCc1ccc(N)cc1	-2.72%	
CCCCC(CC)COC(=O)COc1ccc(Cl)cc1C (stereo not given)	-6.13%	
COC(=O)C(C)(C)C	15.5%	
CC(=O)Oc1ccc(C(C)=O)cc1	27.8%	
O=C(CCCl)NCCc1ccccc1	21.3% [at 28.5 µM]	
Nc1ccccc1S(=O)(=O)c1ccccc1	0.136%	
CCCCCCCCCC#N	2.9%	
CO[Si](CCCn1c(=O)n(CCC[Si](OC)(OC)OC)c(=O)n(CCC[Si](OC)(OC)OC)c1=O)(OC)OC	10% [at 28.5 µM]	
CC(C)(C)C1(CCc2ccc(Cl)cc2)CO1 (stereo not given)	-1.37%	
CN1CCC(=C2c3ccccc3CCc3sccc32)CC1		0.0116 µM (active)
CN(C)CCCOC1(Cc2ccccc2)CCCCCC1		10.3 µM (active)
CCOC(=O)/C=C/C(=O)O	6.66%	
CC(C)NCC(O)COc1ccc(COCCOC(C)C)cc1 (stereo not given)	5.61% [at 28.5 µM]	
OC1CCC(C2CCCCC2)CC1 (stereo not given)	11.1%	
ClC(Cl)(Br)Br	-15.6%	
Nc1c2c(nc3ccccc13)CCCC2O (stereo not given)	11.1% [at 28.5 µM]	
CC(C)Oc1ccccc1O	-12.1%	
CCc1nn(C2CCCCC2)c2cc(C3(C#N)CCC(C(=O)O)CC3)ccc12 (stereo not given)	-14.9%	
O=C(O)c1cccc(C(=O)O)n1	15.8%	
CC(=O)CC(=O)OC(C)(C)C	-0.318%	

SMILES	activity, negative = inhibition	Potency
C=C[Si](C)(C)Cl	-2.68% [at 5.62 µM]	
CCCCCCCCc1ccc(S(=O)(=O)O)cc1	-25.6%	
CC(=O)Nc1ccc(N)cc1	12.4%	
Cc1cccc2nccnc12	9.75%	
CCOC(=O)C(O)c1ccccc1 (stereo not given)	54.2% [at 28.5 µM]	
CCc1nccnc1CC	-8.77% [at 12.7 µM]	
O=C(O)CCCc1c[nH]c2ccccc12	-0.8%	
C[N+]1(CC2COC(c3ccccc3)(c3ccccc3)O2)CCCCC1 (stereo not given)	-7.46% [at 12.7 µM]	
CCCCCCC(O)CO (stereo not given)	53.5%	
CCNc1nc(NC(C)(C)C)nc(OC)n1	12.3%	
CC(C)(c1ccc(Oc2ccc3c(c2)C(=O)OC3=O)cc1)c1ccc(Oc2ccc3c(c2)C(=O)OC3=O)cc1	-3.69%	
C=C(C)C(=O)OCC(C)(C)COC(=O)C(=C)C	-15.1%	
NS(=O)(=O)c1cc(-c2nn[nH]n2)c(NCc2cccs2)cc1Cl	-4.65% [at 28.5 µM]	
CCOC(=O)CCCCCCCCC(=O)OCC	5.19%	
COC(=O)C1=C(C)NC(C)=C(C(=O)OCCN2CCN(C(c3ccccc3)c3ccccc3)CC2)C1c1cccc([N+](=O)[O-])c1 (stereo not given)		8.18 µM (active)
CC/C=C\CCOC(C)=O	3.91%	
Cc1ccc(C=O)s1	-0.434%	
Nc1nc(Cl)nc2c1ncn2[C@@H]1O[C@H](CO)[C@@H](O)[C@@H]1F	7.57% [at 28.5 µM]	
COc1ccc(N)c([N+](=O)[O-])c1	-7.39%	
CC[C@H](NC(C)C)[C@H](O)c1ccc(O)c2[nH]c(=O)ccc12	-80% [at 28.5 µM]	
